Data as given in PubChem BioAssay AID1159580 (chemical genetic matrix, 2015).
Hit rate of the full screen: of about 5,500 compounds, about 2,000 (36%) were called active. Another 18% or so got no clear call; they are omitted. Cut-off read from the data, not from the text of the source: active = normalized growth mostly below about 0.91 (no sharp cut-off); inconclusive = no clear call, values can overlap the other calls; inactive = mostly above about 0.92. The list shows a part of the results.

Assay: chemical genetic growth profiling, strain panel (AID 1159580);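 note: tested at 20 µM; growth read once vehicle control cultures reached saturation at 30 °C; 1 = growth at the plate median or of vehicle wells; lower values mean less growth of the strain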
Settings: growth OD

Measured: normalized growth

CC(=O)OC1CC(OC(C)=O)C2(C)C(CC(OC(C)=O)C3(C)C4=CC(=O)OC(=O)C4(C)CCC32)C1(C)C (stereo unspecified)
inactive: S. cerevisiae deletion strains, locus YBR021W, strain FUR4, stronger effect = lower value 1.01 | S. cerevisiae deletion strains, locus YBR229C, strain ROT2, stronger effect = lower value 1 | S. cerevisiae deletion strains, locus YCL029C, strain bik1, stronger effect = lower value 1 | S. cerevisiae deletion strains, locus YDL035C, strain GPR1, stronger effect = lower value 1.01 | S. cerevisiae deletion strains, locus YDL074C, strain BRE1, stronger effect = lower value 1.02 | S. cerevisiae deletion strains, locus YDL101C, strain DUN1, stronger effect = lower value 1.02 | S. cerevisiae deletion strains, locus YDL134C, strain PPH21, stronger effect = lower value 1.02 | S. cerevisiae deletion strains, locus YDL185W, strain tfp1, stronger effect = lower value 1.01 | S. cerevisiae deletion strains, locus YDL192W, strain arf1, stronger effect = lower value 0.982 | S. cerevisiae deletion strains, locus YDR101C, strain arx1, stronger effect = lower value 0.996 | S. cerevisiae deletion strains, locus YDR150W, strain NUM1, stronger effect = lower value 1.01 | S. cerevisiae deletion strains, locus YDR162C, strain NBP2, stronger effect = lower value 1.01 | S. cerevisiae deletion strains, locus YDR318W, strain mcm21, stronger effect = lower value 0.99 | S. cerevisiae deletion strains, locus YDR388W, stronger effect = lower value 1.01 | S. cerevisiae deletion strains, locus YDR502C, strain sam2, stronger effect = lower value 1.02 | S. cerevisiae deletion strains, locus YER110C, stronger effect = lower value 1 | S. cerevisiae deletion strains, locus YER155C, strain BEM2, stronger effect = lower value 0.993 | S. cerevisiae deletion strains, locus YER167W, strain BCK2, stronger effect = lower value 0.995 | S. cerevisiae deletion strains, locus YGL078C, strain dbp3, stronger effect = lower value 1.03 | S. cerevisiae deletion strains, locus YGL086W, strain mad1, stronger effect = lower value 0.998 | S. cerevisiae deletion strains, locus YGL248W, strain PDE1, stronger effect = lower value 1.03 | S. cerevisiae deletion strains, locus YGR078C, strain PAC10, stronger effect = lower value 1.04 | S. cerevisiae deletion strains, locus YGR135W, strain pre9, stronger effect = lower value 1.06 | S. cerevisiae deletion strains, locus YGR252W, strain gcn5, stronger effect = lower value 1.03 | S. cerevisiae deletion strains, locus YHR030C, strain SLT2, stronger effect = lower value 0.999 | S. cerevisiae deletion strains, locus YHR079C, strain IRE1 (second series), stronger effect = lower value 1 | S. cerevisiae deletion strains, locus YHR094C, strain hxt1, stronger effect = lower value 1.01 | S. cerevisiae deletion strains, locus YHR129C, strain ARP1, stronger effect = lower value 1.01 | S. cerevisiae deletion strains, locus YHR200W, strain rpn10, stronger effect = lower value 1.01 | S. cerevisiae deletion strains, locus YIL066C, strain RNR3, stronger effect = lower value 0.99 | S. cerevisiae deletion strains, locus YIL073C, strain SPO22, stronger effect = lower value 1.04 | S. cerevisiae deletion strains, locus YIL125W, strain kgd1, stronger effect = lower value 0.993 | S. cerevisiae deletion strains, locus YIR030C, strain dcg1, stronger effect = lower value 0.999 | S. cerevisiae deletion strains, locus YJL095W, strain BCK1, stronger effect = lower value 1.04 | S. cerevisiae deletion strains, locus YJL134W, strain LCB3, stronger effect = lower value 0.997 | S. cerevisiae deletion strains, locus YJL168C, strain set2, stronger effect = lower value 1 | S. cerevisiae deletion strains, locus YJL187C, strain SWE1 (second series), stronger effect = lower value 1.04 | S. cerevisiae deletion strains, locus YJR043C, strain POL32, stronger effect = lower value 0.99 | S. cerevisiae deletion strains, locus YJR075W, strain HOC1, stronger effect = lower value 1.01 | S. cerevisiae deletion strains, locus YKL009W, strain mrt4, stronger effect = lower value 0.992 | S. cerevisiae deletion strains, locus YKL068W, stronger effect = lower value 1.01 | S. cerevisiae deletion strains, locus YKL085W, strain MDH1 (second series), stronger effect = lower value 0.987 | S. cerevisiae deletion strains, locus YKL085W, strain MDH1, stronger effect = lower value 0.987 | S. cerevisiae deletion strains, locus YKL190W, strain CNB1, stronger effect = lower value 1.01 | S. cerevisiae deletion strains, locus YKR001C, strain vps1, stronger effect = lower value 0.987 | S. cerevisiae deletion strains, locus YLR039C, strain RIC1, stronger effect = lower value 1.02 | S. cerevisiae deletion strains, locus YLR058C, strain SHM2, stronger effect = lower value 1.02 | S. cerevisiae deletion strains, locus YLR102C, strain apc9, stronger effect = lower value 1.01 | S. cerevisiae deletion strains, locus YLR262C, strain YPT6, stronger effect = lower value 0.985 | S. cerevisiae deletion strains, locus YLR268W, strain sec22, stronger effect = lower value 0.981 | S. cerevisiae deletion strains, locus YLR330W, strain CHS5, stronger effect = lower value 1 | S. cerevisiae deletion strains, locus YLR371W, strain rom2, stronger effect = lower value 0.987 | S. cerevisiae deletion strains, locus YLR418C, strain cdc73, stronger effect = lower value 1.03 | S. cerevisiae deletion strains, locus YML016C, strain PPZ1, stronger effect = lower value 1.01 | S. cerevisiae deletion strains, locus YML032C, strain rad52, stronger effect = lower value 1 | S. cerevisiae deletion strains, locus YML124C, strain tub3, stronger effect = lower value 0.998 | S. cerevisiae deletion strains, locus YMR078C, strain ctf18, stronger effect = lower value 1 | S. cerevisiae deletion strains, locus YMR223W, strain ubp8, stronger effect = lower value 1 | S. cerevisiae deletion strains, locus YMR307W, strain GAS1, stronger effect = lower value 0.916 | S. cerevisiae deletion strains, locus YNL067W, strain RPL9B, stronger effect = lower value 1.05 | S. cerevisiae deletion strains, locus YNL233W, strain BNI4, stronger effect = lower value 1.02 | S. cerevisiae deletion strains, locus YNL250W, strain rad50, stronger effect = lower value 1.02 | S. cerevisiae deletion strains, locus YNL271C, strain bni1, stronger effect = lower value 1.01 | S. cerevisiae deletion strains, locus YNL298W, strain CLA4, stronger effect = lower value 1.01 | S. cerevisiae deletion strains, locus YNL307C, strain MCK1, stronger effect = lower value 1.02 | S. cerevisiae deletion strains, locus YNR052C, strain pop2, stronger effect = lower value 1.03 | S. cerevisiae deletion strains, locus YOL006C, strain TOP1, stronger effect = lower value 0.98 | S. cerevisiae deletion strains, locus YOL012C, strain htz1 0.765 | S. cerevisiae deletion strains, locus YOL147C, strain pex11, stronger effect = lower value 1 | S. cerevisiae deletion strains, locus YOR061W, strain CKA2, stronger effect = lower value 0.994 | S. cerevisiae deletion strains, locus YOR069W, strain VPS5, stronger effect = lower value 1.01 | S. cerevisiae deletion strains, locus YOR136W, strain idh2, stronger effect = lower value 1.01 | S. cerevisiae deletion strains, locus YOR144C, strain elg1, stronger effect = lower value 0.996 | S. cerevisiae deletion strains, locus YOR184W, strain ser1, stronger effect = lower value 0.978 | S. cerevisiae deletion strains, locus YOR316C, strain cot1, stronger effect = lower value 1.01 | S. cerevisiae deletion strains, locus YPR119W, strain clb2, stronger effect = lower value 1.01 | S. cerevisiae deletion strains, locus YPR141C, strain kar3, stronger effect = lower value 1.01 | S. cerevisiae deletion strains, locus YPR163C, strain tif3, stronger effect = lower value 1.02 | S. cerevisiae deletion strains, locus YPR167C, strain met16, stronger effect = lower value 1.01 | S. cerevisiae deletion strains, strain wtn01, stronger effect = lower value 0.975 | S. cerevisiae strains, strain wild type, stronger effect = lower value 1
